# In PubChem BioAssay AID1628 (Sanford-Burnham Center for Chemical Genomics, 2009):
# Screen size: about 190,000 compounds; about 930 (0.49%) were called active. Some of the results follow. Results with a measured potency or affinity are listed apart. Unmarked numbers belong to inactive results.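 Rule for the calls: active = z-score of insulin promoter reporter brightness in nuclei below -3 at 5 µM, with at least 500 cells counted; inconclusive = wells with under 500 cells, flagged as toxic or sparse; inactive = the rest.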
# Assay: insulin promoter down-regulators in MIN6 cells, imaging, high-content screening, mouse beta cells (AID 1628)
# Details: MIN6 insulin promoter GFP reporter, at 5 µM, hits give low values
row,Structure (SMILES),z-score
1,COC(=O)c1ccccc1NC(=S)N1CCC(N2CCCCC2)CC1,1.65
2,O=C1S/C(=C/c2ccc(N3CCOCC3)o2)C(=O)N1Cc1c(F)cccc1Cl,3.83
3,O=C(CSc1ncccn1)NC(=O)c1ccccc1,0.73
4,COc1ccc(CN(C(=O)c2ccc(-c3ccccc3)[nH]2)C(C(=O)NC(C)(C)C)c2ccncc2)cc1 (centres undefined),2.66
5,COc1ccc(Cl)cc1NC(=O)C1(c2cccs2)CCOCC1,3.78
6,CCOC(=O)N1CCC(NC2CCCCCCC2)CC1,0.8
7,O=C(NCC1CCCO1)C1CCN(S(=O)(=O)N2CCCC2)CC1 (centres undefined),3.58
8,CCC(=O)N1CCN(c2ccccc2NC(=O)COc2cc(C)ccc2C(C)C)CC1,-3.26 (active)
9,Cn1c(N)cc(=O)n(Cc2ccccc2)c1=O,-5.18 (active)
10,Cc1ccc(-c2nnc(N3CCN(C(=O)c4ccco4)CC3)c3ccccc23)cc1,-4.39 (active)
11,CCOC(=O)CSC1=C(C#N)C(c2ccc(C)s2)CC(=O)N1 (centres undefined),-3.15 (active)
12,CCCS(=O)(=O)N1CCC(C(=O)N2CCOCC2)CC1,4.02
13,CCOc1ccccc1C(=O)Nc1nnc(COC)s1,0.76
14,CCC(=O)Nc1ccc2c(c1)ncn2-c1ccccc1,4.96
15,Cc1ccccc1SCc1noc(C(=O)NC(C)C)c1C(=O)O,3.02
16,CCOc1cccc(-c2nn3c(-c4cc(C)[nH]n4)nnc3s2)c1,1.99
17,CC(C)OCCCn1c(NN)nc2ccccc2c1=O,-4.32 (active)
18,O=[N+]([O-])c1ccc(N2N=C(c3ccco3)CC2c2ccccc2)cc1 (centres undefined),3.05
19,Cc1ccc(S(=O)(=O)CCC(=O)NCCN2C(=O)S/C(=C/c3ccc(F)cc3)C2=O)cc1,-5.68 (active)
20,Cc1cccc(NC(=S)NNC(=O)c2csc(C(C)C)c2)c1,1.31
21,CC1CCCC(C)N1C(=O)CSc1nnc(-c2cccs2)o1 (centres undefined),3.46
22,N=c1c2c(-c3ccccc3)c(-c3ccccc3)oc2ncn1CCCN1CCOCC1,-3.3 (active)
23,O=C(CSc1nnc(SCc2ccc(Cl)cc2)s1)N1CCOCC1,-0.99
24,COc1ccccc1N1C(=O)CC(Sc2n[nH]c(-c3cccc(C)c3)n2)C1=O (centres undefined),-5.2 (active)
25,CC1=C/C(=C\C=C(C#N)C#N)N(C)c2ccccc21,4.05

row,Structure (SMILES),z-score
1,CCN1CC=C2C(C#N)=C(N)C(C#N)(C#N)[C@H](c3cccc(OC)c3OC)[C@H]2C1,11.6
2,CC1(C)Cc2c(C#N)c(SCCOc3ccccc3)nc(N3CCOCC3)c2CO1,-3.51 (active)
3,COc1ccc(NC(=O)CSc2nnnn2C)c([N+](=O)[O-])c1,0.83
4,O=c1c2cccc3c(N4CCOCC4)ccc(c32)c2nc3ccccc3n12,9.75
5,CCC(C)(C)n1nnnc1CN(Cc1ccco1)Cc1cc2cc3c(cc2[nH]c1=O)OCO3,-2.22
6,CCOc1ccc2[nH]c(=O)c(CN(Cc3ccco3)C(CC)c3nnnn3Cc3ccccc3)cc2c1 (centres undefined),-2.78
7,N#C/C(=C\N1CCN(Cc2ccc3c(c2)OCO3)CC1)c1nc2ccccc2s1,3.92
8,c1cc2c3c(cccc3c1)NC1(CCCCCC1)N2,-4.13 (active)
9,COc1ccc(Cc2nc(-c3ccc(NC(=O)c4cccnc4)cc3)no2)cc1,-4.08 (active)
10,COc1ccc(OC)c(/C(O)=C/C(=O)C(=O)Nc2cc(C)cc(C)c2)c1,-5.01 (active)
11,CC(C)C(C)(C#N)NC(=O)CSc1nnc(C(F)(F)F)n1C (centres undefined),3.02
12,CC1=CN2C(=N)/C(=C/c3ccc([N+](=O)[O-])o3)C(=O)N=C2S1,8.52
13,CC1(C)C=Cc2c(c3c(c4c(=O)c(-c5ccc(O)cc5)coc24)OC(C)(C)CC3)O1,-0.78
14,Cc1ccc(SCc2cc(-c3ccc(Cl)cc3)no2)cc1,3.09
15,COc1ccc(CCn2c(C3CCCCC3)nc3c(c(=O)c4ccccc4n3C)c2=O)cc1,-3.39 (active)
16,Cc1ccc2nc(NCCC(=O)O)nc(-c3ccccc3)c2c1,4.16
17,Oc1ccc(/C=N/Nc2ccnc3cc(Cl)ccc23)c(O)c1,5.11
18,CCN(C(=O)CSc1nc2cc(C(=O)OC)ccc2c(=O)n1Cc1ccco1)c1cccc(C)c1,4.54
19,Cn1c(=O)c(NCCO)c2c3c(cccc31)C(=O)c1ccccc1-2,13.6
20,Cc1cccc(Oc2nccc(C(F)(F)F)c2C(=O)Nc2ccc(F)cc2F)c1,3.57
21,CCN(CC)c1ccc(C=C(c2nnnn2-c2ccccc2)c2nnnn2-c2ccccc2)cc1,4.4
22,Cn1c(SCC(=O)NC2CCCCCC2)nnc1-c1cccs1,2.42
23,O=C(c1ccco1)N1CCN(C(=O)N2c3ccccc3Sc3ccccc32)CC1,-3.22 (active)
24,O=C(COC(=O)c1cc(S(=O)(=O)N2CCOCC2)ccc1O)NCC1CCCO1 (centres undefined),3.77
